Source: PubChem BioAssay AID1159580 (chemical genetic matrix, 2015)
Values joined by “and” are separate entries in the source; they are usually repeats but may differ in a detail not shown here. Equal entries are not always repeated. Hit rate of the full screen: of about 5,500 compounds, about 2,000 (36%) were called active. About 18% were inconclusive and are not listed. Cut-off read from the data, not from the text of the source: active = normalized growth mostly below about 0.91 (no sharp cut-off); inconclusive = no clear call, values can overlap the other calls; inactive = mostly above about 0.92. This is one part of the list.

Assay: chemical genetic growth profiling, strain panel (AID 1159580);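 note: tested at 20 µM; growth read once vehicle control cultures reached saturation at 30 °C; 1 = growth at the plate median or of vehicle wells; lower values mean less growth of the strain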
Settings: growth OD

Measured: normalized growth

CN1CCN(CC(=O)N2c3ccccc3C(=O)Nc3cccnc32)CC1
inactive: S. cerevisiae deletion strains, locus YJR075W, strain HOC1, hits give low values 1.01 and 0.992 | S. cerevisiae deletion strains, locus YKL009W, strain mrt4, hits give low values 0.998 | S. cerevisiae deletion strains, locus YKL068W, hits give low values 1 | S. cerevisiae deletion strains, locus YKL085W, strain MDH1 (second series), hits give low values 1.02 | S. cerevisiae deletion strains, locus YKL085W, strain MDH1, hits give low values 1.02 | S. cerevisiae deletion strains, locus YKL160W, strain elf1, hits give low values 1.01 | S. cerevisiae deletion strains, locus YKL190W, strain CNB1, hits give low values 1.01 | S. cerevisiae deletion strains, locus YKR001C, strain vps1, hits give low values 1.01 | S. cerevisiae deletion strains, locus YKR026C, strain gcn3, hits give low values 1.01 | S. cerevisiae deletion strains, locus YKR091W, strain srl3, hits give low values 1 | S. cerevisiae deletion strains, locus YLL001W, strain dnm1, hits give low values 1.01 | S. cerevisiae deletion strains, locus YLL026W, hits give low values 1.02 | S. cerevisiae deletion strains, locus YLL041C, strain sdh2, hits give low values 1.01 | S. cerevisiae deletion strains, locus YLR027C, strain aat2, hits give low values 1 | S. cerevisiae deletion strains, locus YLR039C, strain RIC1, hits give low values 1.04 | S. cerevisiae deletion strains, locus YLR058C, strain SHM2, hits give low values 1.02 | S. cerevisiae deletion strains, locus YLR102C, strain apc9, hits give low values 1.02 | S. cerevisiae deletion strains, locus YLR113W, strain HOG1, hits give low values 0.989 | S. cerevisiae deletion strains, locus YLR221C, strain rsa3, hits give low values 1.01 | S. cerevisiae deletion strains, locus YLR258W, strain gsy2, hits give low values 1.02 | S. cerevisiae deletion strains, locus YLR262C, strain YPT6 (second series), hits give low values 0.992 | S. cerevisiae deletion strains, locus YLR262C, strain YPT6, hits give low values 1.04 | S. cerevisiae deletion strains, locus YLR268W, strain sec22, hits give low values 1.03 | S. cerevisiae deletion strains, locus YLR320W, strain mms22, hits give low values 1.02 | S. cerevisiae deletion strains, locus YLR330W, strain CHS5, hits give low values 1.01 | S. cerevisiae deletion strains, locus YLR342W, strain FKS1 (second series), hits give low values 1.05 | S. cerevisiae deletion strains, locus YLR342W, strain FKS1, hits give low values 1.01 | S. cerevisiae deletion strains, locus YLR357W, strain rsc2, hits give low values 1.05 | S. cerevisiae deletion strains, locus YLR370C, strain arc18, hits give low values 1.03 | S. cerevisiae deletion strains, locus YLR371W, strain rom2, hits give low values 1.03 | S. cerevisiae deletion strains, locus YLR384C, strain iki3, hits give low values 1.02 | S. cerevisiae deletion strains, locus YLR418C, strain cdc73, hits give low values 1.05 | S. cerevisiae deletion strains, locus YML016C, strain PPZ1, hits give low values 1.01 | S. cerevisiae deletion strains, locus YML032C, strain rad52, hits give low values 1.01 | S. cerevisiae deletion strains, locus YML120C, strain ndi1, hits give low values 1 | S. cerevisiae deletion strains, locus YML124C, strain tub3, hits give low values 1.02 | S. cerevisiae deletion strains, locus YMR058W, strain fet3, hits give low values 1.04 | S. cerevisiae deletion strains, locus YMR078C, strain ctf18, hits give low values 1.01 | S. cerevisiae deletion strains, locus YMR125W, strain sto1, hits give low values 1.01 | S. cerevisiae deletion strains, locus YMR129W, hits give low values 1.02 | S. cerevisiae deletion strains, locus YMR205C, strain PFK2, hits give low values 1.04 | S. cerevisiae deletion strains, locus YMR223W, strain ubp8, hits give low values 1.01 | S. cerevisiae deletion strains, locus YMR231W, strain pep5, hits give low values 1.02 | S. cerevisiae deletion strains, locus YMR263W, strain SAP30, hits give low values 1.01 | S. cerevisiae deletion strains, locus YMR307W, strain GAS1, hits give low values 1.07 | S. cerevisiae deletion strains, locus YNL067W, strain RPL9B, hits give low values 1.01 | S. cerevisiae deletion strains, locus YNL071W, strain lat1, hits give low values 1.03 | S. cerevisiae deletion strains, locus YNL128W, strain TEP1, hits give low values 1.03 | S. cerevisiae deletion strains, locus YNL153C, strain GIM3, hits give low values 1.01 | S. cerevisiae deletion strains, locus YNL175C, strain NOP13, hits give low values 0.985 | S. cerevisiae deletion strains, locus YNL183C, strain NPR1, hits give low values 0.938 | S. cerevisiae deletion strains, locus YNL197C, strain WHI3, hits give low values 0.982 | S. cerevisiae deletion strains, locus YNL209W, strain ssb2, hits give low values 1.02 | S. cerevisiae deletion strains, locus YNL224C, strain SQS1, hits give low values 1.01 | S. cerevisiae deletion strains, locus YNL233W, strain BNI4, hits give low values 1.01 | S. cerevisiae deletion strains, locus YNL248C, strain rpa49, hits give low values 1.03 | S. cerevisiae deletion strains, locus YNL250W, strain rad50, hits give low values 1.01 | S. cerevisiae deletion strains, locus YNL271C, strain bni1, hits give low values 1.01 | S. cerevisiae deletion strains, locus YNL298W, strain CLA4, hits give low values 1.02 | S. cerevisiae deletion strains, locus YNL307C, strain MCK1, hits give low values 1.03 | S. cerevisiae deletion strains, locus YNL322C, strain KRE1 (second series), hits give low values 1.02 | S. cerevisiae deletion strains, locus YNL322C, strain KRE1, hits give low values 1.01 | S. cerevisiae deletion strains, locus YNR049C, strain mso1, hits give low values 1 | S. cerevisiae deletion strains, locus YNR052C, strain pop2, hits give low values 1.03 | S. cerevisiae deletion strains, locus YOL006C, strain TOP1, hits give low values 1.05 | S. cerevisiae deletion strains, locus YOL012C, strain htz1 0.832 | S. cerevisiae deletion strains, locus YOL147C, strain pex11, hits give low values 1.04 | S. cerevisiae deletion strains, locus YOR001W, strain rrp6, hits give low values 1.02 | S. cerevisiae deletion strains, locus YOR061W, strain CKA2, hits give low values 1.01 | S. cerevisiae deletion strains, locus YOR069W, strain VPS5, hits give low values 1.01 | S. cerevisiae deletion strains, locus YOR070C, strain gyp1, hits give low values 1.02 | S. cerevisiae deletion strains, locus YOR080W, strain dia2, hits give low values 1.01 | S. cerevisiae deletion strains, locus YOR083W, strain WHI5 (second series), hits give low values 0.986 | S. cerevisiae deletion strains, locus YOR083W, strain WHI5, hits give low values 0.967 | S. cerevisiae deletion strains, locus YOR106W, strain vam3, hits give low values 1.02 | S. cerevisiae deletion strains, locus YOR136W, strain idh2, hits give low values 1.01 | S. cerevisiae deletion strains, locus YOR144C, strain elg1, hits give low values 1.02 | S. cerevisiae deletion strains, locus YOR184W, strain ser1, hits give low values 1.01 | S. cerevisiae deletion strains, locus YOR231W, strain MKK1, hits give low values 0.983 | S. cerevisiae deletion strains, locus YOR265W, strain rbl2, hits give low values 1.01 | S. cerevisiae deletion strains, locus YOR270C, strain vph1, hits give low values 1.06 | S. cerevisiae deletion strains, locus YOR290C, strain snf2, hits give low values 1.02 | S. cerevisiae deletion strains, locus YOR316C, strain cot1, hits give low values 1.02 | S. cerevisiae deletion strains, locus YPL051W, strain arl3, hits give low values 1.01 | S. cerevisiae deletion strains, locus YPL055C, strain LGE1, hits give low values 1.01 | S. cerevisiae deletion strains, locus YPL078C, strain atp4, hits give low values 1.02 | S. cerevisiae deletion strains, locus YPL106C, strain sse1, hits give low values 1.03 | S. cerevisiae deletion strains, locus YPL240C, strain hsp82, hits give low values 1 | S. cerevisiae deletion strains, locus YPL241C, strain CIN2, hits give low values 1.01 and 0.991 | S. cerevisiae deletion strains, locus YPL256C, strain CLN2, hits give low values 0.978 | S. cerevisiae deletion strains, locus YPR119W, strain clb2, hits give low values 1.01 | S. cerevisiae deletion strains, locus YPR141C, strain kar3, hits give low values 1.02 | S. cerevisiae deletion strains, locus YPR163C, strain tif3, hits give low values 1.03 | S. cerevisiae deletion strains, locus YPR167C, strain met16, hits give low values 1.02 | S. cerevisiae deletion strains, strain wtn01, hits give low values 1.01 | S. cerevisiae strains, strain wild type, hits give low values 1.01
